Laboratory results taken from PubChem BioAssay (NCI).
Compounds without any hit were thinned out: in the full panel of roughly 79,000, 15% have a hit. Activity calls are given as the source filed them. Rule as the data show it: active = growth inhibition above about 70%; inactive = the rest.

Test: NCI Yeast Anticancer Drug Screen. Data for the wt2 strain (AID 169);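 also: 0% = growth of vehicle-treated yeast cultures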
Conditions: S. cerevisiae wt2 strain growth inhibition; at 3.7 µM; hits give high values
Summary of the method: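 Yeast cells were exposed to test compounds, and growth inhibition was measured relative to vehicle-treated controls.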

SMILES | growth inhibition
COc1ccc2nc3cccc([N+](=O)[O-])c3c(NCCNCCN(C)C)c2c1 | -4% (inactive)
Cc1cccc(/C=N/NC(=S)NC2CCCCC2)n1 | -4% (inactive)
COC(=O)C(=O)c1c(-c2ccc(Cl)c(Cl)c2)[nH]c2[nH]n(-c3ccccc3)c(=O)c2c1=O | 5% (inactive)
c1ccc([P+](CCN2Cc3ccccc3C2)(c2ccccc2)c2ccccc2)cc1 | -19% (inactive)
Cc1cc(C)c2[s+]snc2c1 | 1% (inactive)
CC(C)(Br)C(=O)/C=C/c1ccccc1 | 3% (inactive)
Cc1ccc(S(=O)(=O)NC(=O)C2C(=O)CC3(CCCCC3)CC2=O)cc1 | -28% (inactive)
NC(=S)N1N=C2c3ccccc3CC[C@H]2[C@@H]1c1ccc(Cl)cc1 | 14% (inactive)
O=[N+]([O-])/C=C/c1cc2ccc3ccccc3c2[nH]1 | 57% (inactive)
O=C1C(=C2CCCC2)CCC1CN1CCCCC1 (configuration not stated) | 2% (inactive)
OC(CC(O)(C(F)(F)F)C(F)(F)F)c1ccc(C(O)CC(O)(C(F)(F)F)C(F)(F)F)cc1 (configuration not stated) | 17% (inactive)
COc1cc2c(cc1OC)[C@@H](Nc1ccc(C#N)cc1)C1COC(=O)[C@@H]1C2c1cc(OC)c(O)c(OC)c1 (some centres not stated) | 17% (inactive)
O=c1cccccc1[O-].O=c1cccccc1[O-].O=c1cccccc1[O-].[Eu+3] | 3% (inactive)
O=C1c2ccccc2C(=O)c2sc(Nc3ccccc3Cl)nc21 | 77% (active)
NC(CCCCCCCCCCCCC(N)C(=O)c1ccccc1)C(=O)c1ccccc1 (configuration not stated) | -8% (inactive)
CC1=C(C)C(=O)C2=C(OCCO2)C1=O | -12% (inactive)
c1ccc(-c2cc(C3CO3)c3ccccc3n2)cc1 (configuration not stated) | 1% (inactive)
S=C1C(=Nc2ccccc2)N(c2ccccc2)/C(=N\c2ccccn2)N1c1ccccc1 | -2% (inactive)

SMILES | growth inhibition
CCC(OC(C)=O)C1CC(C(C)C)CCC1C (configuration not stated) | 7% (inactive)
CC(C)=CCc1c2c(c(O)c3c(=O)c(-c4ccc(O)c(O)c4)coc13)C=CC(C)(C)O2 | -52% (inactive)
O=C(NC(N1CCN(c2cc3c(cc2F)c(=O)c(C(=O)O)cn3C2CC2)CC1)(C(F)(F)F)C(F)(F)F)c1ccccc1 | -2% (inactive)
Fc1cc(F)c(F)c(S)c1F | -46% (inactive)
COc1ccc2cc3c4cc5c(cc4cc[n+]3cc2c1OC)OCO5 | 32% (inactive)
CCCCCCCCNCCCCCCCC | 17% (inactive)
Nc1cc(Cl)ccc1Nc1ccccc1 | -15% (inactive)
O=C(/C(=C/c1ccc(O)cc1)c1ccccc1)c1ccccc1 | -31% (inactive)
O=Cc1ccccc1C=O | -26% (inactive)
C1=CCN([B-](c2ccccc2)[C+]2CCCCC2)C=C1 | 7% (inactive)
CC/C(=C(\c1ccccc1)c1ccc(OCC[N+](C)(C)C)cc1)c1ccccc1 | 55% (inactive)
O=S(=O)(c1cccc(C(F)(F)F)c1)N1c2ccccc2-n2cccc2C1c1cccnc1 (configuration not stated) | -41% (inactive)
Nc1ccc2c(c1)C(=O)c1c(F)cccc1-2 | 0% (inactive)
CN(C)/C(=N/C(=S)Nc1ccccc1)SCc1ccccc1 | -2% (inactive)
CCN(CC)C(=S)N/N=C(\C)c1ccccc1O | -31% (inactive)
CC(C)OC(=O)NNc1cc(Cl)ccc1Cl | 4% (inactive)
CC(C)CCC[C@@H](C)[C@H]1CC[C@H]2[C@@H]3CC[C@H]4C[C@H](N)CC[C@]4(C)[C@H]3CC[C@]12C | -8% (inactive)
O=C1c2ccccc2-c2ccc(N=Cc3ccccc3)cc21 | 6% (inactive)

Same assay, conditions: S. cerevisiae wt2 strain growth inhibition; at 11.0 µM; hits give high values

SMILES | growth inhibition
COc1ccc2nc3cccc([N+](=O)[O-])c3c(NCCNCCN(C)C)c2c1 | -3% (inactive)
Cc1cccc(/C=N/NC(=S)NC2CCCCC2)n1 | 1% (inactive)
COC(=O)C(=O)c1c(-c2ccc(Cl)c(Cl)c2)[nH]c2[nH]n(-c3ccccc3)c(=O)c2c1=O | 44% (inactive)
c1ccc([P+](CCN2Cc3ccccc3C2)(c2ccccc2)c2ccccc2)cc1 | 11% (inactive)
Cc1cc(C)c2[s+]snc2c1 | 3% (inactive)
CC(C)(Br)C(=O)/C=C/c1ccccc1 | 6% (inactive)
Cc1ccc(S(=O)(=O)NC(=O)C2C(=O)CC3(CCCCC3)CC2=O)cc1 | 20% (inactive)
NC(=S)N1N=C2c3ccccc3CC[C@H]2[C@@H]1c1ccc(Cl)cc1 | 11% (inactive)
O=[N+]([O-])/C=C/c1cc2ccc3ccccc3c2[nH]1 | 87% (active)
O=C1C(=C2CCCC2)CCC1CN1CCCCC1 (configuration not stated) | 11% (inactive)
OC(CC(O)(C(F)(F)F)C(F)(F)F)c1ccc(C(O)CC(O)(C(F)(F)F)C(F)(F)F)cc1 (configuration not stated) | 98% (active)
COc1cc2c(cc1OC)[C@@H](Nc1ccc(C#N)cc1)C1COC(=O)[C@@H]1C2c1cc(OC)c(O)c(OC)c1 (some centres not stated) | 46% (inactive)
O=c1cccccc1[O-].O=c1cccccc1[O-].O=c1cccccc1[O-].[Eu+3] | 22% (inactive)
O=C1c2ccccc2C(=O)c2sc(Nc3ccccc3Cl)nc21 | 99% (active)
NC(CCCCCCCCCCCCC(N)C(=O)c1ccccc1)C(=O)c1ccccc1 (configuration not stated) | 83% (active)
CC1=C(C)C(=O)C2=C(OCCO2)C1=O | -2% (inactive)
c1ccc(-c2cc(C3CO3)c3ccccc3n2)cc1 (configuration not stated) | 12% (inactive)
S=C1C(=Nc2ccccc2)N(c2ccccc2)/C(=N\c2ccccn2)N1c1ccccc1 | 27% (inactive)

SMILES | growth inhibition
CCC(OC(C)=O)C1CC(C(C)C)CCC1C (configuration not stated) | 0% (inactive)
CC(C)=CCc1c2c(c(O)c3c(=O)c(-c4ccc(O)c(O)c4)coc13)C=CC(C)(C)O2 | 77% (active)
O=C(NC(N1CCN(c2cc3c(cc2F)c(=O)c(C(=O)O)cn3C2CC2)CC1)(C(F)(F)F)C(F)(F)F)c1ccccc1 | -1% (inactive)
Fc1cc(F)c(F)c(S)c1F | -32% (inactive)
COc1ccc2cc3c4cc5c(cc4cc[n+]3cc2c1OC)OCO5 | 62% (inactive)
CCCCCCCCNCCCCCCCC | 76% (active)
Nc1cc(Cl)ccc1Nc1ccccc1 | -22% (inactive)
O=C(/C(=C/c1ccc(O)cc1)c1ccccc1)c1ccccc1 | 33% (inactive)
O=Cc1ccccc1C=O | -15% (inactive)
C1=CCN([B-](c2ccccc2)[C+]2CCCCC2)C=C1 | 3% (inactive)
CC/C(=C(\c1ccccc1)c1ccc(OCC[N+](C)(C)C)cc1)c1ccccc1 | 99% (active)
O=S(=O)(c1cccc(C(F)(F)F)c1)N1c2ccccc2-n2cccc2C1c1cccnc1 (configuration not stated) | 60% (inactive)
Nc1ccc2c(c1)C(=O)c1c(F)cccc1-2 | 0% (inactive)
CN(C)/C(=N/C(=S)Nc1ccccc1)SCc1ccccc1 | 0% (inactive)
CCN(CC)C(=S)N/N=C(\C)c1ccccc1O | 6% (inactive)
CC(C)OC(=O)NNc1cc(Cl)ccc1Cl | 23% (inactive)
CC(C)CCC[C@@H](C)[C@H]1CC[C@H]2[C@@H]3CC[C@H]4C[C@H](N)CC[C@]4(C)[C@H]3CC[C@]12C | 6% (inactive)
O=C1c2ccccc2-c2ccc(N=Cc3ccccc3)cc21 | 18% (inactive)
